# Source: PubChem (National Center for Advancing Translational Sciences (NCATS))
# KCNH2 WT inh: KCNH2 (human, wildtype) channel inhibition; Q12809; U2OS, BacMam KCNH2, thallium flux FluxOr; active compounds read low; activity change, % at 1.84 µM; 340,000 tested, 0.37% active;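 active means maximum activity change below -70%; inconclusive means maximum activity change between -70% and -50%; inactive means maximum activity change above -50%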; further: on the % scale 0 is the no-effect control and ±100 the full control effect
# Target sequence (Q12809 whole entry, looked up): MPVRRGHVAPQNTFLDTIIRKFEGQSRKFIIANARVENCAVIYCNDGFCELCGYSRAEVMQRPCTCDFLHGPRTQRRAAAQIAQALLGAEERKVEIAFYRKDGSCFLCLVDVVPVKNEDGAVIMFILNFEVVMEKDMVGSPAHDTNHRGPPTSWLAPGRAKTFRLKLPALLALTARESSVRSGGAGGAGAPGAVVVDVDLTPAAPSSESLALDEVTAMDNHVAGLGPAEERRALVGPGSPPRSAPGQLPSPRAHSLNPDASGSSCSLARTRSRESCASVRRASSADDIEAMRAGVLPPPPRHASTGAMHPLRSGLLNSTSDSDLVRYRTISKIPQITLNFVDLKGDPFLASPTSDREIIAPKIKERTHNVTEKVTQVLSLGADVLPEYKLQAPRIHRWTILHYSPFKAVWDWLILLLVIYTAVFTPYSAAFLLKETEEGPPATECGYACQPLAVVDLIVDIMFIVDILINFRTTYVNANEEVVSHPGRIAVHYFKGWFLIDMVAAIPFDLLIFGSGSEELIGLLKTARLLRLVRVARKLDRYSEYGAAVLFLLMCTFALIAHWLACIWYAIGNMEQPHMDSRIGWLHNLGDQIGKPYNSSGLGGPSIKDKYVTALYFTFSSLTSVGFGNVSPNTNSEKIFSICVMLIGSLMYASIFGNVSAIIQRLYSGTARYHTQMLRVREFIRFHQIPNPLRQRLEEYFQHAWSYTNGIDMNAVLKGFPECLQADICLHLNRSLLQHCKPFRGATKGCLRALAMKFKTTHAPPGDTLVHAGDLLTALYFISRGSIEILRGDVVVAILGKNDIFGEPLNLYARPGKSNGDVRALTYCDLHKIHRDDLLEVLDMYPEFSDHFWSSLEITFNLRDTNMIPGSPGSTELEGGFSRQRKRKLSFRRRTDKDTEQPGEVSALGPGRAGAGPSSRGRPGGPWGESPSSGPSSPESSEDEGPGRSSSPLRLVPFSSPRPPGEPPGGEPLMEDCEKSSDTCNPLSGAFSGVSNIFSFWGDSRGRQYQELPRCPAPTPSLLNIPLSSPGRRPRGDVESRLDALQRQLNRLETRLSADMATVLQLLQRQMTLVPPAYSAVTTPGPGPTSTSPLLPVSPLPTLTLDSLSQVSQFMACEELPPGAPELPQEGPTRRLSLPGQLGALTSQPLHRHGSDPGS
#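 U2OS cells were transduced with wild-type KCNH2 virus (2.03 x 10^8 / mL) for 4 h at room temperature, then cultured overnight at 37 C. Thallium flux was read with FluxOr dye. Rate constants were normalized to DMSO controls.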
# VDR inh: inhibitors of human vitamin D receptor | P11473 | VDR-SRC2-3 peptide fluorescence polarization, 2 h | Potency, µM, without a hit: max response, negative = inhibition, usual class: inhibitors | 400,000 tested, 0.93% active | AID 504847; further: potency means the concentration at half of the fitted maximal effect; on the % scale 0 is the no-effect control and ±100 the full control effect
#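 Signal is fluorescence polarization, reporting how far test compounds block the interaction of VDR with the SRC2-3 coregulator peptide after a 2 h room-temperature incubation.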
# KCNH2 3.1 inh: KCNH2 3.1 (human) potassium channel inhibition | U2OS KCNH2 3.1, thallium flux FluxOr; active compounds read low | activity change, % (tested at about 1.8 µM) | 340,000 tested, 0.95% active | AID 720553;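 active means maximum activity change below -70%; inconclusive means maximum activity change from -70% to -50%; inactive means maximum activity change above -50%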;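 further: thallium influx rate constant from kinetic fluorescence after stimulation buffer; on the % scale 0 is the no-effect control and ±100 the full control effect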
#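 Measured as rate of thallium-driven FluxOr signal in transduced U2OS cells carrying the 3.1 channel, read kinetically for 2 min upon stimulation; values are rate constants scaled to DMSO control wells.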
# PLK1 PBD inh: PLK1 (human) polo-box domain binding inhibition; Plk1 PBD binding of FITC phosphopeptide, fluorescence polarization; Potency, µM, inactives show max response, negative = inhibition, usual class: inhibitors; 360,000 tested, 2.8% active; AID 720504; further: potency means the concentration at half of the fitted maximal effect; series mostly up to about 57 µM; on the % scale 0 is the no-effect control and ±100 the full control effect; nearly all actives have a fitted effect of over 65% in size
# CBFb RUNX1 block: blocks binding between human CBF-beta and RUNX1; Q01196+Q13951; AlphaScreen CBFb-His/RUNX1-biotin binding, biochemical; Potency, µM (top dose mostly 59.8 µM), inactives show at the highest dose activity, negative = inhibition, hits mostly inhibitors; 230,000 tested, under 10 active; further: % of control where 0% means no effect
#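 Interaction loss through any mechanism counts as activity. Pre-formed complex of His-CBF-beta and biotin-RUNX1 (30 nM apiece) is incubated with compound 15 min, then with 50 ng nickel and 50 ng streptavidin beads for 90 min before AlphaScreen detection.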
# MBNL1-CUG inh: blocks human MBNL1 binding to CUG repeat RNA; Q9NR56; Potency, µM (series often up to 57.5 µM), inactives show top-dose activity change, negative = inhibition, most hits filed as inhibitors; 280,000 tested, 0.036% active; AID 2675; TR-FRET MBNL1-His/biotin-(CUG)12 binding, 665/545 ratio; active means well fitted inhibition curve with a large enough effect in the signal ratio, with a control signal flat, not every such curve was filed as active; inconclusive means small, poorly fitted or top-dose-only effect, or effect the other way, or a change in a side signal; inactive means no such curve, though single readings can be large or run the other way; the % refers to the signal ratio; further: potency means the concentration at half of the fitted maximal effect; on the % scale 0 is the no-effect control and ±100 the full control effect
#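 Inhibition of protein-RNA binding appears as loss of TR-FRET between terbium anti-His antibody on MBNL1-His and streptavidin-XL665 on biotin-(CUG)12. Activity is normalized to buffer-only and uninhibited-complex controls.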
# Numbers without * were called inactive; ? = inconclusive; . = no result shown. Sampled rows, rich in hits. Any-hit rate of the full collection: about 3.8%. Unless noted, the call rests on the fitted dose curve; in most records, active means well fitted curve in the direction sought with a large enough effect; inconclusive means small, poorly fitted or top-dose-only effect, or another doubt; inactive means no such curve, though single readings can be large; an effect the other way counts as inactive or inconclusive.
SMILES,KCNH2 WT inh,VDR inh,KCNH2 3.1 inh,PLK1 PBD inh,CBFb RUNX1 block,MBNL1-CUG inh
COc1cc(NC(=O)CN2CCN(c3ccccn3)CC2)cc(OC)c1OC,12,-9%,21,-7%,.,0%
Cc1cc(C)c(NC(=O)Cn2c(=O)n(Cc3ccco3)c(=O)c3ccc(C(=O)NC4CCCC4)cc32)c(C)c1,.,8%,.,.,.,.
CC1N(C(=O)N(C)C)CCN1S(=O)(=O)c1ccccc1 (stereo unspecified),-2,22%,-6,-7%,.,3%
COc1cc(/C=C2/C(=N)N3C(=NC2=O)SN=C3S(=O)(=O)C(C)C)ccc1OC(=O)c1ccco1,0,?,2,21µM*,.,6%
O=C(Nc1ccc(Br)cc1)C1CCN(S(=O)(=O)c2cccc3nsnc23)CC1,.,-5%,.,.,.,.
O=S(=O)(c1ccc(F)cc1)N(CC(O)Cn1c2ccccc2c2ccccc21)c1ccccc1 (stereo unspecified),.,0%,.,.,.,.
O=C(NC1CCCC1)c1ccc2c(=O)n(Cc3ccccc3)c(SCc3ccccc3)nc2c1,.,16%,.,.,.,.
CCC(C)NC(=O)c1ccc2nc(-c3ccco3)c(-c3ccco3)nc2c1 (stereo unspecified),.,50µM*,.,.,.,.
N#CC1=C2SCN(Cc3ccco3)CN2C(=O)CC1c1c(F)cccc1Cl (stereo unspecified),1,?,10,27µM*,-2%,-5%
COc1cc(OC)cc(-n2nnc(-c3nc(-c4ccccc4Cl)no3)c2N)c1,.,-8%,.,.,.,.
Cc1ccccc1/C=N/Nc1ccnc2cc(Cl)ccc12,14,15%,-25,-1%,-14%,9%
O=C(O)c1ccc(N2CC3CC(C2)c2cccc(=O)n2C3)c(NC(=S)Nc2ccc(Cl)cc2Cl)c1 (stereo unspecified),-2,?,-1,12µM*,4%,-2%
O=C(Nc1ccc(Cl)cc1Cl)c1cccc(N2C(=O)C=CC2=O)c1,2,?,-8,1.9µM*,4%,-2%
COc1ccc(-c2c[n+]3c(n2-c2ccccc2)CCCCC3)cc1,-4,0%,0,30µM*,5%,-4%
Cc1ccccc1NC(=O)CCC(=O)N/N=C/c1cc([N+](=O)[O-])ccc1O,9,-17%,-40,-4%,-4%,?
O=C(Nc1ccc(Cl)cc1)OCCn1nnnc1C(c1ccccc1Cl)N1CCOCC1 (stereo unspecified),1,?,6,21µM*,1%,-12%
Cc1ccc(Cn2c(-n3nc(C)cc3C)nc3c2c(=O)[nH]c(=O)n3C)cc1,-6,7%,3,-1%,7%,-2%
Cc1sc(NC(=O)COc2cccc(-n3cnnn3)c2)c(C#N)c1C,-2,-4%,-14,-12%,3%,-3%
Cc1cccc(OCCCc2c(C)n[nH]c2C)c1,-3,3%,-75*,-12%,-1%,-6%
COc1ccccc1-c1nc2ccccc2n(CC(C)C)c1=O,.,.,.,24µM*,.,.
COc1ccc(CN(C(=O)CSc2nnc(-c3c[nH]c4ccccc34)o2)c2ccc(F)cc2)cc1OC,-280*,-2%,-5,2%,-22%,5%
CC(C)CNS(=O)(=O)c1ccc(CCC(=O)N2CCC(C(N)=O)CC2)cc1,4,29%,-113*,-9%,6%,-7%
CCOC(=O)CNC(=O)c1sc2ncnc(N3CCc4ccccc4C3)c2c1C,5,3%,8,-11%,11%,?
CN(Cc1ccco1)c1ccnc(-c2ccccc2C(F)(F)F)n1,.,45µM*,.,.,.,.
CC(C)CC(C(=O)O)N1C(=O)C2C3CC(C2C1=O)C1C(c2ccccc2)c2sc(=O)[nH]c2SC31 (stereo unspecified),-11,?,-13,17µM*,?,?
SMILES,KCNH2 WT inh,VDR inh,KCNH2 3.1 inh,PLK1 PBD inh,CBFb RUNX1 block,MBNL1-CUG inh
CCOC(=O)C1CCCN(C(=O)Cn2sc3nc(C)cc(C)c3c2=O)C1 (stereo unspecified),-13,?,3,1.5µM*,-2%,-6%
CCCNC(=O)Cn1sc2nc(C)cc(C)c2c1=O,-36,5µM*,13,1.7µM*,6%,-6%
COc1ccc(-n2ncc3c2CC(C)(C)CC3NC(=O)c2cnc(C)cn2)cc1 (stereo unspecified),10,-18%,6,-22%,.,5%
COc1cccc(NC(=O)CCS(=O)(=O)c2cc3c(cc2Cl)NC(=O)CO3)c1,-15,1%,1,-17%,.,6%
O=C(NCC(c1ccco1)N1CCCCC1)c1ccc([N+](=O)[O-])s1 (stereo unspecified),40,-2%,-9,-10%,.,.
CCN(CC)S(=O)(=O)c1ccc2c(c1)c(=O)c(C(=O)NCc1ccccc1Cl)cn2C,.,-17%,.,.,.,.
Cc1ccc(S(=O)(=O)NCc2cccnc2)c(C)c1,-13,10%,-71*,-2%,.,1%
COc1cc(NS(=O)(=O)c2ccc(N/C=C\C(=O)c3ccc(C)cc3)cc2)nc(OC)n1,-4,-20%,-2,3.4µM*,.,.
CC(C)NC(=O)Nc1ccc2c(c1)CC(=O)N([C@@H](C)CO)C[C@H](C)[C@@H](CN(C)C(=O)NC1CCCCC1)O2,-19,89µM*,-5,-15%,.,.
COc1ccc(S(=O)(=O)c2c(Nc3ccc(F)cc3)sc(C(=O)c3ccc(C)cc3C)c2N)cc1,.,10%,.,.,.,.
CSc1ncccc1C(=O)OCC(=O)c1ccccc1Br,-4,-14%,10,-9%,12%,.
CC(C)C(C(=O)NCC1CCCO1)N(Cc1ccco1)C(=O)CNS(=O)(=O)c1ccccc1 (stereo unspecified),12,-3%,-10,-4%,8%,1%
Fc1ccccc1N1CCN(C(c2cccs2)c2nnnn2CCc2ccccc2)CC1 (stereo unspecified),4,2%,2,-20%,2%,-2%
Cc1ccc(-n2ncc(C(=O)NCc3ccc4c(c3)OCO4)c2C2CCN(C(=O)OC(C)(C)C)CC2)cc1C,.,4%,.,.,.,.
Cc1ccc(NC(=O)c2c(C)nn(-c3ccccc3)c2Cl)cc1,0,-6%,0,27µM*,-5%,-1%
O=C(Nc1ccc(F)cc1Cl)C1Cc2ccccc2N1C(=O)c1ccccc1 (stereo unspecified),.,1%,.,.,.,.
c1ccc2c(-c3c[nH]c4ccccc34)c3ccccc3nc2c1,2,14%,-5,-21%,20%,17%
O=C(C1CC1)N1c2ccccc2Sc2ccccc21,4,11%,-83*,-21%,.,-15%
COc1ccc(-c2nc3c(c(SCC(=O)N4CCCCC4)n2)Cc2cc(Cl)ccc2O3)cc1,.,89µM*,.,.,.,.
CCc1ccc(NC(=O)C2CCN(C(=O)[C@@H]3Cc4ccccc4CN3)CC2)cc1,-18,6%,-40,-6%,.,0%
COc1ccc(NC(=O)NCCCN2CCCC2=O)cc1,-2,-5%,36,-4%,12%,-5%
COC(=O)c1ccc(CN2CCC(n3nccc3NC(=O)C3CC3)CC2)cc1,25,-15%,8,-5%,.,9%
Cc1cccc(NC(=O)CSc2nc3ccccc3c3nc(CCn4cncc4C)nn23)c1,.,17%,.,.,.,.
Cc1cc(=O)n2[nH]c(=O)c(N=Nc3ccccc3)c2[nH]1,6,7%,2,-5%,-10%,?
